# Reference: the supplement of paper PMC9334596
# “And” between values parts separate entries of the source, which are not always exact repeats. Equal entries are not always repeated. In all, about 5,300 compounds were measured (“PER2::LUC luminescence relative to vehicle control”: median about 0.96, highest 2% from about 1.3 on). Shown is part of a subset that was picked to be rich in the highest values.
# Tested on: mPer2Luc MEF
# Test: PER2::LUC luminescence relative to vehicle control (fold of vehicle); higher = higher PER2::LUC reporter signal
# Conditions: 10 µM
# In short: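 Each value gives PER2::LUC luminescence as fold of vehicle control, measured with the ONE-Glo luciferase assay system in mouse embryonic fibroblasts carrying the mPer2Luc reporter. Cells grown in DMEM with 10% FBS at 37 °C and 5% CO2 were seeded at ~3000 per well in 384-well plates. Library compounds were added at 10 μM 48 h later, and readings were taken 24 h and 30 h after treatment.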
Compound,PER2::LUC luminescence (time after treatment 24 h),PER2::LUC luminescence (time after treatment 30 h)
Clc1ccc(Cn2c(CN3CCCC3)nc3ccccc32)cc1,1.06 and 0.848,0.924 and 0.834
O=C(Nc1ccc(Cl)cc1)c1cc(Br)ccc1O,0.822,0.728
Cn1ccc2cc(NC(=O)Nc3cccnc3)ccc21,1.15,0.855
C=C1/C(=C\C=C2/CCC[C@]3(C)[C@@H]([C@H](C)CC[C@@H](O)C(C)(C)O)CC[C@@H]23)C[C@@H](O)C[C@@H]1O,0.999,0.835
O=C(Nc1ccccc1)C12C=C1C(=NO)c1ccccc1O2 (configuration not stated),1.08,0.974
CC1=CC[C@@]2(C)CC[C@@](O)(C(C)C)[C@@H]2[C@@H](OC(=O)c2ccc(O)cc2)C1,1.08,1.15
CCN(CC)CCNC(=O)c1ccc(N)cc1,1.11,1.27
NCC(O)COc1cccc2ccccc12 (configuration not stated),0.637,0.588
Nc1ccc(/N=N/c2ccccc2)c(N)n1,1.76,1.7
CC(C)=CCC/C(C)=C/CC/C(C)=C/CC/C(C)=C/C(=O)O,1.07,0.976
NC(=O)[C@@H]1CC[C@H](c2ccc(OCc3ccccc3F)cc2)N1,0.937,1.12
O=C(Nc1ccccc1)c1ccccc1O,1.27,1.08
O=C1Nc2nc(-c3c(O)cccc3OCC3CC3)cc([C@@H]3CCCNC3)c2CO1,0.574,0.66
CCOC(=O)c1cn(-c2c(F)c(F)c(C#N)c(F)c2F)c2c(F)c(F)c(F)cc2c1=O,1.08,1.19
COc1ccccc1C(=O)Nc1cc2c(cc1N1CCCCC1)n(C)c(=O)n2C,0.765,0.829
CC1(C)CC2C1CC[C@]1(CBr)CCC3C(CC(=O)O)C(=O)O[C@@]32C1 (some centres not stated),1.04,0.929
COc1cc(/C=C/C(=O)O)cc(OC)c1OC,0.994,0.955
O=c1c(-c2ccc(O)cc2)coc2cc(O[C@@H]3O[C@H](CO)[C@@H](O)[C@H](O)[C@H]3O)ccc12,1.25,1.39
C[C@H](NCc1ccc(OCc2cccc(F)c2)cc1)C(N)=O,1.22 and 1.67,1.5 and 1.51
COc1cc(N2CCOCC2)ccc1Nc1ncc(F)c(Nc2ccccc2NS(C)(=O)=O)n1,0.771,0.673
O=C(Nc1ccccc1)Nc1ccccc1,1.57,1.44

Compound,PER2::LUC luminescence (time after treatment 24 h),PER2::LUC luminescence (time after treatment 30 h)
O=C(O)c1cc(=O)c2ccccc2o1,0.998 and 1.05,0.946 and 1.14
OCCOCCN1CCN(C(c2ccccc2)c2ccccc2)CC1,0.939,0.9
COc1cc(NC(=O)c2ccc(-c3ccc(Cl)cc3)o2)cc(OC)c1,0.947,1.04
NS(=O)(=O)c1ccc(-c2c(-c3ccccc3)noc2C(F)F)cc1,1.04,1
OCC1OC(n2cnc3c(NC4CCCC4)nc(Cl)nc32)C(O)C1O (configuration not stated),0.932,0.97
C[C@@H](Nc1cc(NS(=O)(=O)N2CCC2)nc(SCc2cccc(F)c2F)n1)[C@@H](O)CO,1.03,1
Oc1nc2cc(Cl)c(Cl)cc2nc1O,0.684,0.69
C[C@@H]1CCO[C@H]2Cn3cc(C(=O)NCc4ccc(F)cc4F)c(=O)c(O)c3C(=O)N12,1.35 and 1.15,1.4 and 1.2
CN1CCc2ccccc2Cc2[nH]c3ccccc3c2CC1,1.11,0.824
COc1cc(C(=O)O)cc(OC)c1O,1.06,1.08
COc1cccc(-c2ccc(NC(=O)C3=C(C(=O)O)CCC3)c(F)c2)c1,1.43,1.75
CCCCCCCCCCCCCCCC(=O)OC/C=C(C)/C=C/C=C(C)/C=C/C1=C(C)CCCC1(C)C,0.929 and 0.69,0.976 and 0.869
CC(COc1ccc(/C=C/c2ccccc2)cc1)[N+](C)(C)C (configuration not stated),0.936,1.02
O=c1cc(-c2ccccc2)oc2cccc(O)c12,1.25,1.42
NC(=O)c1ccc2nc(-c3ccc(Oc4ccc(Cl)cc4)cc3)[nH]c2c1,1.29,1.16
C[C@@H]1O[C@@H](O[C@H]2[C@H](Oc3cc(O)c4c(=O)cc(-c5ccc(O)cc5)oc4c3)O[C@H](CO)[C@@H](O)[C@@H]2O)[C@H](O)[C@H](O)[C@H]1O,0.841,0.85
O=c1cc(-c2ccccc2)oc2cc(O)cc(O)c12,1.55 and 1.53,2.06 and 1.73
O=[N+]([O-])c1cn(CCN2CCOCC2)cn1,0.977,0.974
CNc1ncnc2c1ncn2[C@H]1C[C@H](O)[C@@H](CO)O1,1.04,0.963
CCN(CC)CCOc1ccc(C(=C(Cl)c2ccccc2)c2ccccc2)cc1,0.934 and 0.704,1.73 and 0.773
CCCCCCCC/C=C/CCCCCCCCOP(=O)([O-])OCC[N+](C)(C)C,1.02,0.935

Compound,PER2::LUC luminescence (time after treatment 24 h),PER2::LUC luminescence (time after treatment 30 h)
COc1ccc(C(=O)c2ccccc2)c(O)c1,1.22,1.21
COc1cc(/C=C/c2ccc(O)cc2)cc(OC)c1,1.03,0.93
N[C@H](CCC(=O)O)C(=O)O,1.1,1.01
CC(=O)c1ccc2c(c1)C1C=CCC1C(c1cc3c(cc1Br)OCO3)N2 (configuration not stated),1.02,0.942
O=C(O)[C@@H]1C[C@H](CP(=O)(O)O)CCN1,1.03,0.992
O=c1c(O)c(-c2ccccc2)oc2ccccc12,1.08,1.05
CO/S(=N\S(=O)(=O)c1ccc(Cl)cc1)c1ccc([N+](=O)[O-])cc1 (configuration not stated),0.994,1.22
CC[C@H]1OC(=O)C[C@@H](O)[C@H](C)[C@@H](O[C@@H]2O[C@H](C)[C@@H](O)[C@H](N(C)C)[C@H]2O)[C@@H](CCN2CCCCC2)C[C@@H](C)C(=O)/C=C/C(C)=C/[C@@H]1CN1CCCCC1,0.885,0.882
CCOC(=O)C1=C(COCCN)NC(C)=C(C(=O)OC)[C@@H]1c1ccccc1Cl,0.445,0.46
C=CCn1c(=O)c2c(nc(-c3ccccc3)n2C)n(C)c1=O,0.98,0.951
Cc1cccc(C#Cc2ccccc2)n1,1.56 and 1.59 and 1.5,1.16 and 1.75 and 1.47
O=c1cc(-c2ccccc2F)[nH]c2cc3c(cc12)OCO3,0.9,0.871
COc1cc(C)c2c(=O)cc(-c3ccccc3)oc2c1,1.64,1.76
COc1ccc2[nH]c([S+]([O-])Cc3ncc(C)c(OC)c3C)nc2c1 (configuration not stated),0.886,1.08
COc1cc(N(C)CCN(C)C)c(N)cc1Nc1nccc(-c2cn(C)c3ccccc23)n1,0.57,0.54
CCCCOC(=O)c1ccc(N)cc1,1.06 and 1.09,1.28 and 1.2
O=C(c1ccc(CN2CCOCC2)cc1)N1CCN(C2CC2)CC1,1.07,0.963
C=CCCCCCCCCCCCC(O)CC(O)CO (configuration not stated),0.967,0.789
CO[C@H]1C[C@H](O[C@@H]2/C(C)=C/C[C@@H]3C[C@@H](C[C@]4(CC[C@H](C)[C@H](C5CCCCC5)O4)O3)OC(=O)[C@H]3C=C(C)/C(=N\O)[C@H]4OCC(=C/C=C/[C@@H]2C)[C@@]34O)O[C@@H](C)[C@@H]1O,0.989,0.929
Cn1nnc(-c2ccc(-c3ccc(N4C[C@@H](CO)OC4=O)cc3F)cn2)n1,1.01,1.09
Cc1ccc2c(Nc3ccc(Cl)cc3)nccc2c1Nc1ncccc1-c1ncnc2nc[nH]c12,0.42,0.349

Compound,PER2::LUC luminescence (time after treatment 24 h),PER2::LUC luminescence (time after treatment 30 h)
COc1ccc(-c2cc(=O)c3c(OC)c(OC)c(OC)cc3o2)cc1OC,0.736,0.843
COc1ccc(-c2cc(=O)c3ccccc3o2)cc1,1.72,1.29
CC(C)c1ccc2oc3nc(N)c(C(=O)O)cc3c(=O)c2c1,1.07,1.49
COc1ccc([C@@H]2OC[C@@H]3[C@H]2CO[C@H]3c2ccc(OC)c(OC)c2)cc1OC,1.05,1.07
O=C(NCc1cccs1)c1cc2nc(-c3ccco3)cc(C(F)(F)Cl)n2n1,1.03,1.11
CN(C)CC1CCC2=C(C1=O)C(c1ccc(Cl)c(Cl)c1)C1=C(CCC(CN(C)C)C1=O)O2 (configuration not stated),1.15,1.08
COc1cc2ncnc(N(C)c3cccc(Br)c3)c2cc1OC,0.83,0.741
Oc1ccccc1NCc1ccccn1,0.921,1.05
COc1ccc(C2=N[C@@H](c3ccc(Cl)cc3)[C@@H](c3ccc(Cl)cc3)N2C(=O)N2CCNC(=O)C2)c(OC(C)C)c1 (racemic),0.971,0.948
CC1=C([C@@H]2C=C3[C@@H](CC[C@]4(C)[C@@H]([C@H](C)CCCC(C)C)CC[C@@H]34)n3c(=O)n(-c4ccccc4)c(=O)n32)C[C@@H](O)C[C@@H]1O,0.94,0.899
CC[N+]1(C)C2CCC1CC(OC(=O)C1CCC(C(=O)OC3CC4CCC(C3)[N+]4(C)CC)(c3ccccc3)c3ccccc31)C2 (configuration not stated),0.898,0.961
O=c1cc(-c2ccc(O)cc2)oc2ccc(O)cc12,1.72,1.87
O=C[C@H](O)[C@H](O)CO,0.921,0.987
CC(C)NC[C@@H](O)COc1ccc(CC(N)=O)cc1,1.01,0.958
O=C(O)[C@@]1(CCCCCCOc2ccc(Cl)cc2)CO1,0.936,1.01
COc1ccc(C(=O)c2ccc(C)cc2)c(O)c1,1.02 and 1.29,1.55 and 1.57
O=c1c(O)c(-c2ccccc2)oc2cc(O)ccc12,1.13,1.18
C[C@@H](O)[C@H](NC(=O)c1ccc(C#Cc2ccc(CN3CCOCC3)cc2)cc1)C(=O)NO,1.32,1.62
